Data published in PubChem BioAssay (NCI).
Compounds without any hit were thinned out: in the full panel of roughly 83,000, 20% have a hit.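 Note: values are percent growth. 100 is the growth of untreated cells, values between 100 and 0 indicate rising inhibition; between -100 and 0 indicates cell death.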 A number with no mark means an inactive call. Active and inactive are the calls of the source. How the source made its calls: active means growth percent below 10; inactive means the rest.

Tested on: UO-31 renal
Assay: NCI-60 one-dose screen, 48 h (100 = growth as untreated, 0 = no growth, -100 = all killed)
Details: 10 µM unless noted

SMILES	growth
C=C1CC[C@@H]2[C@]3(C)COC(c4cn[nH]c4-c4ccc(Br)cc4)O[C@@H]3CC[C@@]2(C)[C@@H]1C/C=C1/C(=O)OCC1O (some centres not stated)	-92.1% (active)
Cc1cnc(C(=O)NNc2nc3cc(F)ccc3n3c(C(=O)N4CC5CC(C4)N5)ccc23)cn1	23.3%
CCCSc1nc(Nc2ccc(S(N)(=O)=O)cc2)c(C#N)c(-c2cc(OC)c(OC)c(OC)c2)n1	2.53% (active)
C=C1CCC2C3(C)COC(c4ccccc4)OC3CCC2(C)C1CC(NCc1ccccc1)C1=CCOC1=O (configuration not stated)	56.7%
C=C1CC[C@@H]2[C@]3(C)COC(c4ccccc4)O[C@@H]3CC[C@@]2(C)[C@@H]1C/C=C1/C(=O)OCC1OC(C)=O (some centres not stated)	-94.1% (active)

Tested on: TK-10 renal
Assay: as above
Details: 10 µM unless noted

SMILES	growth
O=C(COc1ccc(NC(=O)Nc2ccc(Cl)cc2)cc1)N/N=C/c1ccccc1	-77.9% (active)
COc1cc(/C=C/C(=O)c2ccccc2)ccc1Oc1nc(Nc2ccc(F)cc2)nc(N(C)C)n1	89.8%
CN(C)CCCNC(=O)c1cc(NC(=O)c2cc(NC(=O)c3ccc(/C=C/c4ccccc4)cc3)cn2C)cn1C	83.7%
COc1ccc(C(=O)/C=C/c2ccc(Oc3nc(Nc4ccc(F)cc4)nc(N(C)C)n3)c(OC)c2)cc1	95.7%
CN(C)CCOc1ccc(C(=O)C2[C@H](c3ccc(Cl)cc3)[C@@H](c3ccccc3)NC23C(=O)Nc2ccc(Br)cc23)cc1 (some centres not stated)	90.2%
COc1ccc(-c2ccc(SCC(=O)NCCc3ccc(S(N)(=O)=O)cc3)nn2)cc1	87.9%
Cc1nc(Nc2ncc(C(=O)Nc3c(C)cccc3Cl)s2)cc(N2CCN(CCCNC(=O)COc3ccc(C4CCC(=O)NC4=O)cc3)CC2)n1 (configuration not stated)	-7.44% (active)
C=C1CCC2C3(C)COC(c4ccc(F)cc4)OC3CCC2(C)C1C/C=C1/C(=O)OCC1O (configuration not stated)	-35.8% (active)
O=c1onc(-c2cc3ccccc3nc2Cl)n1-c1cccc2ccccc12	78.6%
O=C1NC(=O)/C(=C/c2ccccc2OCc2cc3ccccc3nc2Cl)S1	97.7%
O=C(COc1ccc(NC(=O)Nc2ccc(Cl)c(Cl)c2)cc1)N=Nc1c(O)[nH]c2ccc(Br)cc12	-0.92% (active)
COc1cccc(/C=C/c2nc3ccccc3c(=O)n2CC(=O)Nc2ccc(Cl)cc2)c1	32.2%
COc1ccc(C(=O)/C=C/c2cccc(Cl)c2)cc1S(N)(=O)=O	-86.1% (active)
COc1cc(C2CC(c3cc(OC)c(OC)c(OC)c3)=NN2c2ccccc2)ccc1OCc1ccc(C)cc1 (configuration not stated)	118%
CCOP(=O)(OCCCl)c1nc(-c2ccc(C)cc2)oc1NCc1ccccc1 (configuration not stated)	100%
Cc1ccccc1[C@H]1C(C(=O)c2ccc(Cl)cc2)C2(N[C@@H]1c1ccccc1)C(=O)Nc1ccccc12 (some centres not stated)	-8.15% (active)
Cc1ccccc1[C@H]1C(C(=O)c2ccc(Cl)cc2)C2(N[C@@H]1c1ccccc1)C(=O)Nc1ccc(Br)cc12 (some centres not stated)	41.6%
Cc1cc(=O)oc2cc(OCCOc3ccc(/C=C/C(=O)Nc4ccccc4N)cc3)ccc12	43.3%
COc1cccc(/C=C/C(=O)c2ccc(OC)c(S(N)(=O)=O)c2)c1	21.2%
Cn1cc(NC(=O)c2cc(NC(=O)c3ccc(/C=C/c4ccccc4)cc3)cn2C)cc1C(=O)NCCCN1CCOCC1	87.9%
CN1CCN(Cc2ccc(C(=O)Nc3cccc(C#Cc4cccc5[nH]nc(N)c45)c3)cc2C(F)(F)F)CC1	-96% (active)
CCCn1cc(-c2nc(Nc3ccc(C(=O)NCCCCNc4cccc5c4C(=O)N(C4CCC(=O)NC4=O)C5=O)cc3)nc3[nH]ccc23)cn1 (configuration not stated)	59.1%
COc1c(F)ccc(C(=O)Nc2ccc3nc(NC(=O)C4CCCN(S(=O)(=O)c5ccc(C(F)(F)F)cc5)C4)sc3c2)c1F (configuration not stated)	99.9%
Cn1nc(C(F)(F)F)cc1-c1cc(Cl)c(COc2ccc(Cl)cc2)c(-c2ccc(Cl)c(C(F)(F)F)c2)c1O	3.16% (active)
COc1ccc2c(c1)c(/C=N/Nc1ccc3ccccc3n1)cn2C	43.4%
COc1c(F)ccc(C(=O)Nc2ccc3nc(NC(=O)C4CCCN(S(=O)(=O)c5ccc(Br)c(F)c5)C4)sc3c2)c1F (configuration not stated)	122%
COc1cc(OC)cc(-c2cc3ccc(N(C)C)cc3c(=O)[nH]2)c1	79.1%
